High-throughput results (PubChem)
MEKK2 WT-MEK5 – modulators of MEK5 binding to wildtype MEKK2, primary screen, biochemical, multiplex bead flow cytometry, Alexa488-MEK5. binding response (% of control), % at 10 µM. Alexa488-MEK5 binding to MEKK2 WT; actives lie on both sides. hit rate 1.1% among 290,000. Mitogen-activated protein kinase kinase kinase 2 (Homo sapiens), Q9Y2U5; in the data active means binding response below about 67% or above about 130%
GRK2 inh – compounds blocking aptamer binding on GRK2 – biochemical, human GRK2, bead flow cytometry, HTS, primary screen | Beta-adrenergic receptor kinase 1 (Homo sapiens), P25098 | FAM-aptamer displacement from GRK2 | inhibition of aptamer binding, % at 10 µM | hit rate 0.59% among 330,000 | AID 488847, 2010;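 active means inhibition of aptamer binding above 40%, roughly 3 SD of noise, on plates passing a quality check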;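 further: median bead fluorescence of bound FAM aptamer so fluorescent compounds give negative values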
MEKK2 mut-MEK5 – MEK5 binding signal on mutant MEKK2 PB1, primary screen, biochemical, multiplex bead flow cytometry, Alexa488-MEK5 | Alexa488-MEK5 binding to MEKK2 mutant | percent response, % at 10 µM | hit rate 0.35% among 290,000 | AID 1530, 2009; in the data active means percent response above about 24%, passing the limit was not always enough
B2AR ag – beta2AR agonists driving receptor internalization, primary screen, cell-based, FAP fluorogen, flow cytometry; hit rate 0.43% among 340,000; Beta-2 adrenergic receptor (Homo sapiens), P07550; Am2.2-beta2AR cells; response, % (no concentration beside the values);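 active means response above a set limit, near 3 SD of response in nonfluorescent compounds, cut at about 42% in these data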
MEKK3 PB1 HTS – modulators of MEKK3-MEK5 PB1 binding, primary screen, biochemical, wildtype MEKK3, multiplex bead flow cytometry, Alexa488-MEK5 | Mitogen-activated protein kinase kinase kinase 3 (Homo sapiens), Q99759 | bead-based flow cytometry, Alexa488-MEK5 binding to MEKK3; actives lie on both sides; 0 = blocked by unlabeled MEK5, 100 = vehicle | binding response (% of control), % at 10 µM | hit rate 1.4% among 290,000 | AID 1529, 2009;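 active means binding response more than 3 SD above or below the average of its plate-row segment, actives on both sides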;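 further: Alexa488 bead fluorescence after subtracting the streptavidin-only scavenger bead signal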
Target sequence (Q99759 whole entry, looked up): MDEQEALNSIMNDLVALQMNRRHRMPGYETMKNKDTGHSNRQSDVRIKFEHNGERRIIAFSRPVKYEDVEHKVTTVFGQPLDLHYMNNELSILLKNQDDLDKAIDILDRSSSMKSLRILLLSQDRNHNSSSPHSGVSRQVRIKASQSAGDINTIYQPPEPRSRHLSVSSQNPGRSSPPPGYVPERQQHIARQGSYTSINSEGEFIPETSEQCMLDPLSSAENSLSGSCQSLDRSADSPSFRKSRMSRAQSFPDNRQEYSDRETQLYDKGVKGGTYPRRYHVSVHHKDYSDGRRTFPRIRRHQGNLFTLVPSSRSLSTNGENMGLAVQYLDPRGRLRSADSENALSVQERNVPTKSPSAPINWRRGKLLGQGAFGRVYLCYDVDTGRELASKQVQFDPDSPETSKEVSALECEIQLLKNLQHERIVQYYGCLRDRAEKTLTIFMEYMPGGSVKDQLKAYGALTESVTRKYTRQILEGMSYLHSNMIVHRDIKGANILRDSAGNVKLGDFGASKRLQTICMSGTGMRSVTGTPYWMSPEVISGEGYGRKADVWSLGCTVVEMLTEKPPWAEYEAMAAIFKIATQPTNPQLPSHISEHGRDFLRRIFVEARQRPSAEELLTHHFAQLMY
GRK2 inh confirm – GRK2 aptamer-displacing inhibitors, retest, confirmation, biochemical, cherry pick 1, bead flow cytometry | shares compounds with GRK2 inh | bead-bound GRK2, FAM-aptamer displacement | aptamer displacement, % at 10 µM | hit rate 4% among 2,000;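 active means aptamer displacement above 40%, near three times the noise of non-fluorescent compounds, on plates passing quality checks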;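 further: negative values mostly reflect intrinsic compound fluorescence rather than true enhancement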
FAM quench CP1 – aptamer fluorescence quenching in GRK2 counter-screen | fluorescence response (% of DMSO), % at 10 µM | shares compounds with GRK2 inh | 2,000 tested, under 10 active | Carboxyfluorescein RNA aptamer on beads, flow cytometry quenching; hits give low values;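 active means compounds that quench the bead-bound fluorescent RNA probe, cutting fluorescence to under half of the solvent control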;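 further: counterscreen run without GRK2 so only probe quenching by compound is measured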
GRK2 CP2 – GRK2 aptamer-displacing inhibitors, hit retest, confirmation, biochemical, cherry pick 2, bead flow cytometry; shares compounds with GRK2 inh; bead-bound GRK2, FAM-aptamer displacement; inhibition of aptamer binding, % at 10 µM; 360 tested, under 10 active; AID 504782, 2011;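 active means inhibition of aptamer binding above 40%, about triple the noise seen with nonglowing compounds, on plates passing quality control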;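 further: negative values mostly come from compounds that fluoresce themselves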
FAM quench SP – aptamer fluorescence quenching in GRK2 counter-screen | fluorescence response vs DMSO, % at 10 µM | shares compounds with GRK2 inh | 360 tested, under 10 active | carboxyfluorescein RNA aptamer beads, flow cytometry quenching; hits give low values;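 active means response vs DMSO under 50%, meaning signal dropped by over half, treated as fluorescence quencher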;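 further: labelled aptamer on streptavidin beads without GRK2 as a quench counter-screen; 100% = bead fluorescence of DMSO wells and lower means quenching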
The depositor's hits bear a star; i = inactive; . = no result shown. Shown are actives, neighbours in structure and some others; about 2.9% of the full set was active somewhere.

SMILES	MEKK2 WT-MEK5	GRK2 inh	MEKK2 mut-MEK5	B2AR ag	MEKK3 PB1 HTS	others
COc1ccccc1NC(=O)CCC(=O)OCc1ccc(Br)cc1	102.0	3.0	3.0	1.4	101.0
Cc1ccc(NC(=O)c2cccc(S(=O)(=O)N3CCN(c4ccccc4)CC3)c2)nc1	.	100.0*	.	-1.3	.	GRK2 inh confirm=-2.2;FAM quench CP1=99.8
O=C(NC1CC1)c1cccc(Nc2ccc(-c3ccc4c(c3)OCCO4)nn2)c1	112.0	3.0	6.0	4.6	103.0	GRK2 inh confirm=11.2;FAM quench CP1=102.7
Cc1ccccc1Cn1nc(C)c(NC(=O)c2cc3n(n2)C(C(F)F)CC(C(F)F)N3)c1C (configuration not stated)	97.0	98.0*	0.0	-1.2	98.0	GRK2 inh confirm=0.0;FAM quench CP1=100.1
Cc1ccccc1-c1ccccc1CN1[C@@H](C(C)C)COCCS1(=O)=O	.	3.0	.	8.6	.
COc1ccc(CNC(=O)c2cccc(S(=O)(=O)N3CCN(c4ccc(F)cc4)CC3)c2)cc1	.	.	.	2.9	.
COc1ccc(NC(=O)Cc2ccc(Cl)cc2)cc1NC(=O)c1ccco1	103.0	70.0*	-5.0	9.9	100.0	GRK2 inh confirm=-7.1;FAM quench CP1=94.9
Cc1nn(C(C)C(=O)NCCCN2CCCCC2C)c(=O)c2c1sc1ccccc12 (configuration not stated)	106.0	0.0	3.0	4.4	104.0
COC(=O)c1ccccc1NC(=O)CCC(=O)N1CC(C)Oc2ccc(C)cc21 (configuration not stated)	100.0	0.0	-2.0	3.4	101.0
CC(c1ccc(F)cc1)n1cc(C(=O)NCCN(C)C)nn1 (configuration not stated)	98.0	0.0	-2.0	-10.0	103.0
CC(C)C(NC(=O)c1c(F)cccc1F)C(=O)NCCc1ccc(S(N)(=O)=O)cc1 (configuration not stated)	99.0	0.0	-2.0	6.4	100.0
OCC[C@@H]1NCc2cc(CO)cc(-c3ccccc3)c21	.	.	.	-7.5	.
COc1cc(CCC(=O)Nc2nccs2)cc(OC)c1OC	103.0	4.0	1.0	-3.0	99.0	GRK2 inh confirm=-1.2;FAM quench CP1=97.2
COC(=O)c1ccsc1NC(=O)CCS(=O)(=O)c1ccc(Cl)cc1	.	1.0	.	11.5	.	GRK2 CP2=-38.0;FAM quench SP=101.0
O=C(CSc1nnnn1-c1ccc(C(=O)O)cc1)NC1CC1	109.0	5.0	5.0	3.5	104.0
Cc1nc(C)c(C(=O)OCC(=O)NCc2ccccc2Cl)s1	.	1.0	.	4.2	.
Cn1c(CCC(N)=O)nnc1SCC(=O)Nc1ccccc1C(=O)NC1CC1	.	75.0*	.	9.4	.	GRK2 inh confirm=-16.7;FAM quench CP1=98.3
CC(=O)c1cccc(NC(=O)CCS(=O)(=O)c2cccc3nonc23)c1	110.0	2.0	1.0	-2.1	103.0	GRK2 CP2=-21.3;FAM quench SP=110.0
CCC(=NCc1ccccc1)c1c(C(F)(F)F)[nH]n(-c2nc3ccccc3s2)c1=O	99.0	3.0	3.0	-6.2	101.0
CC12CCC(C(=O)NC3CCCC3)(CC1=O)C2(C)C (configuration not stated)	111.0	0.0	5.0	-14.3	107.0
COc1cccc(CN(Cc2cccnc2)S(=O)(=O)c2ccc(-n3cnnn3)c(C)c2)c1	85.0	29.0	-1.0	22.9	87.0	GRK2 inh confirm=-2.1;FAM quench CP1=107.0
O=C(COc1ccc2c(-c3ccccc3)cc(=O)oc2c1)Nc1ccc(CCO)cc1	102.0	0.0	3.0	-0.3	103.0
CCN(CC)c1ccc(C=Nc2cc(C)ccc2C)c(O)c1	75.0	13.0	-3.0	25.6	89.0
CCOc1cccc2sc(N(CCN(C)C)C(=O)c3ccc(Br)s3)nc12	105.0	0.0	-1.0	-2.8	90.0
CC(C)(C)c1ccc(C(=O)N2CCNCC2)cc1	94.0	65.0*	-5.0	3.2	99.0	GRK2 inh confirm=2.7;FAM quench CP1=103.1
SMILES	MEKK2 WT-MEK5	GRK2 inh	MEKK2 mut-MEK5	B2AR ag	MEKK3 PB1 HTS	others
O=c1c(Cc2ccc(Cl)cc2)c(O)ccn1Cc1ccncc1	102.0	2.0	4.0	19.6	101.0
Cc1ccc(-c2nnc(SCC(=O)N/N=C/c3ccc(C(=O)O)cc3)n2C2CCCCC2)cc1	106.0	1.0	3.0	-0.1	100.0
CCCNC(=O)c1ccc2nc(-c3ccccc3)c(-c3ccccc3)nc2c1	104.0	1.0	8.0	-2.5	106.0
COc1ccccc1NC(=O)CCS(=O)(=O)c1cc2c(cc1Cl)NC(=O)CO2	97.0	0.0	2.0	-18.0	97.0
COc1ccccc1NS(=O)(=O)c1cc(C(=O)Nc2ccc(S(=O)(=O)Nc3onc(C)c3C)cc2)ccc1C	.	.	.	-7.0	.
Cc1cccc(-n2c(-c3ccccc3)c[nH]c2=S)c1C	101.0	0.0	0.0	-1.4	98.0
O=C(COC(=O)c1ccc(Cl)c([N+](=O)[O-])c1)NC1CCCC1	110.0	0.0	11.0	9.9	110.0
O=C(Nc1ccc(S(=O)(=O)N2CCOCC2)cc1)c1c(F)cccc1F	97.0	2.0	-4.0	3.4	99.0
CC1=C(C(=O)Nc2cc(C(=O)N(C)Cc3ccccc3)ccc2C)SCCO1	103.0	2.0	1.0	-4.0	101.0	GRK2 inh confirm=0.9;FAM quench CP1=101.5
CC(C)(C)c1ccc(OCC(=O)N/N=C/c2ccsc2)cc1	102.0	0.0	3.0	-8.4	109.0
CC1CCN(CCOCCOc2ccccc2Br)CC1	107.0	95.0*	8.0	3.2	90.0	GRK2 inh confirm=-1.6;FAM quench CP1=97.8
O=C1C2C(c3cccc(/C=C/c4ccccc4)c3)CC=CC2C(c2ccc3ccccc3c2)N1Cc1ccccc1 (configuration not stated)	93.0	0.0	1.0	0.9	96.0	GRK2 inh confirm=-0.1;FAM quench CP1=107.4
CCOC(=O)C1=CN(Cc2cccc(F)c2)S(=O)(=O)N(CC)C1c1ccc(C(F)(F)F)cc1 (configuration not stated)	.	2.0	.	-2.4	.
CCCC(C)n1[nH]c(=O)cc1N (configuration not stated)	96.0	4.0	-3.0	4.4	92.0
CCCNC(=O)c1ccc2c(c1)nc(C)n2-c1cccc(Cl)c1	105.0	27.0	4.0	-11.1	104.0
CCN1CCN(C(c2nnnn2Cc2ccc3c(c2)OCO3)C(C)C)CC1 (configuration not stated)	94.0	0.0	3.0	3.2	80.0
